Sampled rows, rich in hits. Any-hit rate of the full collection: about 0.78%.
RGS4-Gao reg: modulators of RGS4 binding to Galphao, primary screen, biochemical, multiplexed bead flow cytometry; actives lie on both sides; binding response (% of control), % at 10 µM; hit rate 0.33% among 220,000; Guanine nucleotide-binding protein G(o) subunit alpha (Homo sapiens), P09471; in the data active means binding response below about 49% or above about 150%; inactive means in between;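 further: fluorescent Galphao activated with aluminum fluoride binding bead-coupled RGS4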
Target sequence (P09471 whole entry, looked up): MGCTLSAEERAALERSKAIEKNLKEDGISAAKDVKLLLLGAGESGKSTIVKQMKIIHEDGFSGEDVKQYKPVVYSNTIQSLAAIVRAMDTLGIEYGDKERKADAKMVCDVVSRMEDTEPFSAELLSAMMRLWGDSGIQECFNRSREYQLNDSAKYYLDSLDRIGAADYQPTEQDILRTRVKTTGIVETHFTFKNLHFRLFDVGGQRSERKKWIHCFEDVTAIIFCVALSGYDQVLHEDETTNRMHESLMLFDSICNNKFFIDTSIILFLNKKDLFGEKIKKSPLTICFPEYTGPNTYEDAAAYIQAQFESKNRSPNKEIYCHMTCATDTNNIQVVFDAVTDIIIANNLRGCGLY
RGS8-Gao reg: RGS8-Galphao binding modulators, primary screen, biochemical, multiplexed bead flow cytometry; AID 1423, 2008; Guanine nucleotide-binding protein G(o) subunit alpha (Homo sapiens), P09471; hit rate 0.34% among 220,000; actives lie on both sides; response (percent of control binding), % at 10 µM; in the data active means response below about 60% or above about 140%; inactive means in between;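 further: Galphao activated as the GDP aluminium fluoride complex binding bead-coupled RGS8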
RGS16-Gao: modulators of RGS16 binding to Galphao, primary screen, biochemical, human proteins, multiplexed bead flow cytometry; Regulator of G-protein signaling 16 (Homo sapiens) + Guanine nucleotide-binding protein …; bead-based flow cytometry RGS16-Galphao binding, fluorescence; actives lie on both sides; binding response (% of control), % at 10 µM; hit rate 0.38% among 220,000; AID 1441, 2008;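 further: Galphao activated by GDP with aluminum fluoride before binding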
RGS7-Gao reg: RGS7-Galphao binding modulators, primary screen, biochemical, multiplexed bead flow cytometry; Guanine nucleotide-binding protein G(o) subunit alpha (Homo sapiens), P09471; actives lie on both sides; binding response (% of control), % at 10 µM; hit rate 0.35% among 220,000; in the data active means binding response below about 49% or above about 150%; inconclusive means no clear call, values can overlap the other calls; inactive means in between;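 further: fluorescent Galphao held in activated GDP-AlF4 state binding bead-coupled RGS7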
RGS-Gao: modulators of RGS–Galpha-o binding, primary screen, biochemical, multiplexed beads, flow cytometry, RGS4/7/8/16/19 | shares compounds with RGS16-Gao | AID 1504, 2009 | RGS4–Galpha-o binding response, % at 10 µM | hit rate 99% among 1,600 | multiplexed bead flow cytometry;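 further: fluorescently labeled Galpha-o bound to GDP with aluminium fluoride binding biotinylated RGS beads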
Target sequence (P09471 whole entry, looked up): as above
Target sequence (P49798 whole entry, looked up): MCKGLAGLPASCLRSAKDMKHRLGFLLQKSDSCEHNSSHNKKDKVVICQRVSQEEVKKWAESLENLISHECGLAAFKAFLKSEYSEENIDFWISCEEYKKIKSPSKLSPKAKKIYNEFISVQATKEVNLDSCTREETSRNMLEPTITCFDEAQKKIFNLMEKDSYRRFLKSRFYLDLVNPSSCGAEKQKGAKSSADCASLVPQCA
Biotin-avidin: disruption of biotin probe capture by avidin, counter-screen for RGS protein interaction modulators, biochemical, flow cytometry, bead-based | 1,700 tested, under 10 active | shares compounds with RGS16-Gao | inhibition, % at 10 µM | streptavidin beads, fluorescein-biotin binding;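 active means inhibition above 50%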;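 further: median green fluorescence of gated singlet beads compared with DMSO control wells; 0% = DMSO wells and 100% = complete loss of bead fluorescence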
RGS8-Gao single: RGS8-Galphao binding modulators, confirmation, biochemical, multiplexed bead flow cytometry, single concentration; AID 1836, 2009; binding response (% of control), % at 10 µM; shares compounds with RGS16-Gao; hit rate 3% among 1,700; bead-based flow cytometry RGS8-Galphao binding, fluorescence; actives lie on both sides; in the data active means binding response below about 72% or above about 130%; inactive means in between;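 further: Galphao activated as GDP AlF4 complex before binding bead RGS8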
RGS7-Gao confirm: RGS7-Galphao binding modulators, confirmation, biochemical, multiplexed bead flow cytometry, single concentration; bead-based flow cytometry RGS7-Galphao binding; actives lie on both sides; shares compounds with RGS16-Gao; hit rate 7.8% among 1,700; AID 1837, 2009; response (percent of control binding), % at 10 µM; in the data active means response below about 75% or above about 130%; inactive means in between;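 further: fluorescent Galphao activated with GDP and aluminum fluoride binding bead-coupled RGS7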
RGS16-Gao conf: modulators of RGS16-Galphao protein binding, confirmation, biochemical, single concentration, multiplexed bead flow cytometry | hit rate 4% among 1,700 | AID 1838, 2009 | response (% of control binding), % at 10 µM | shares compounds with RGS16-Gao | bead-based flow cytometry; actives lie on both sides; in the data active means response below about 74% or above about 130%; inactive means in between;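 further: Galphao activated as the GDP aluminium fluoride complex binding bead-coupled RGS16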
RGS4-Gao confirm: modulators of RGS4-Galphao protein binding, confirmation, biochemical, single concentration, multiplexed bead flow cytometry | shares compounds with RGS16-Gao | actives lie on both sides | binding response (% of control), % at 10 µM | hit rate 4% among 1,700 | AID 1840, 2009; in the data active means binding response below about 74% or above about 130%; inactive means in between
RGS19-Gao conf: regulators of RGS19-Galphao binding, confirmation, biochemical, single point, multiplexed bead flow cytometry | response (percent of control binding), % at 10 µM | hit rate 5% among 1,700 | shares compounds with RGS16-Gao | bead-based flow cytometry RGS19-Galphao binding; actives lie on both sides; in the data active means response below about 50% or above about 160%; inactive means in between;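 further: 100% = no compound control and 0% = blank background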
* hit, by the source's call; ? = inconclusive; / = no result given; [ ] = dose if it differs, or a comment. Unless noted, how the calls were made is not given here.

SMILES | RGS4-Gao reg | RGS8-Gao reg | RGS16-Gao | RGS7-Gao reg | RGS-Gao | Biotin-avidin | RGS8-Gao single | RGS7-Gao confirm | RGS16-Gao conf | RGS4-Gao confirm | RGS19-Gao conf
CCOC(=O)C(CSCC(=O)c1ccc(Br)cc1)NC(=O)OC(C)(C)C (stereo not drawn) | 100.9 | 101.4 | 105.6 | 103.9 | / | / | / | / | / | / | /
O=C(N1CCN(c2ccccc2)CC1)C12CC3CC(CC(C3)C1)C2 | 105.2 | 102.9 | 106.4 | 104.2 | / | / | / | / | / | / | /
CCOC(=O)N=Nc1c(O)n(C)c2ccccc12 | 137.2 | 96.8 | 92.6 | 185.7*[activator] | 137.2* | 1.0 | 100.3 | 65.5* | 92.0 | 71.8* | 102.1
COCC(C)NC(=O)NC(=O)c1ccc(Cl)cc1 (stereo not drawn) | 103.1 | 103.1 | 107.3 | 108.7 | / | / | / | / | / | / | /
CCC(=O)Nc1cc(-c2nn(CC(=O)N3CCCCC3)c(=O)c3ccccc23)ccc1N1CCOCC1 | 117.0 | 100.1 | 108.5 | 155.4*[activator] | 117.0* | -1.6 | 103.6 | 99.6 | 102.9 | 101.3 | 111.6
Cc1ccccc1NC(=O)CN1C(=O)NC2(CCCCC2)C1=O | / | / | / | / | / | 0.5 | 95.0 | 97.9 | 93.7 | 93.7 | 90.0
COc1ccccc1NC(=O)Cn1cnc2c(nnn2-c2ccc(C)cc2)c1=O | 104.3 | 98.5 | 98.3 | 154.1*[activator] | 104.3* | -0.3 | 99.9 | 104.1 | 99.0 | 99.7 | 95.6
CCc1ccc2c(COC(=O)c3n[nH]c4ccccc34)cc(=O)oc2c1 | 120.3 | 142.8*[activator] | 268.7 | 111.5 | 120.3* | -0.1 | 98.8 | 92.8 | 96.8 | 97.0 | 84.2
CCCCCC(=O)NC(=S)Nc1ccc(NC(=O)c2ccco2)cc1 | 110.5 | 123.1 | 178.9*[activator] | 115.7 | 110.5* | -1.1 | 105.0 | 97.2 | 108.2 | 101.8 | 111.5
NS(=O)(=O)c1ccc(-c2ccc(/C=C3\C(=O)Nc4cc(Cl)ccc43)o2)cc1 | 91.3 | 100.1 | 95.3 | 90.7 | / | / | / | / | / | / | /
Cc1cc(C)cc(Oc2nc(C(F)(F)F)nc3ccccc23)c1 | 102.6 | 102.6 | 104.3 | 100.3 | / | / | / | / | / | / | /
COc1ccc(/C=N/N(C(C)=O)c2nc(-c3ccc(C)cc3)cs2)cc1 | 100.4 | 100.9 | 103.8 | 97.8 | / | / | / | / | / | / | /
COc1ccccc1NC(=O)CN1C(=O)NC2(CCCCCCC2)C1=O | 97.7 | 98.6 | 100.9 | 100.2 | / | / | / | / | / | / | /
Fc1ccc(N/N=C/c2ccncc2)c(F)c1 | 104.3 | 117.2 | 141.5 | 105.6 | / | / | / | / | / | / | /
CC1(CC(=O)N/N=C/c2ccc(-c3cccc(C(F)(F)F)c3)o2)OCCO1 | 169.4*[activator] | 115.1 | 204.2*[activator] | 261.7*[activator] | / | -0.4 | 98.8 | 98.8 | 100.2 | 102.1 | 108.5
CN(C)C(=S)Nc1ccc2c(c1)OCCO2 | 39.7* | 68.5 | 46.4 | ? | / | -0.3 | 99.7 | 96.8 | 100.9 | 100.9 | 111.9
Cn1c2c(c(=O)n(C)c1=O)CN(Cc1ccc3c(c1)OCO3)CN2 | 104.0 | 132.6 | 222.3*[activator] | 99.8 | 104.0* | 2.1 | 97.3 | 96.4 | 98.9 | 99.8 | 112.0
COc1ccc(C(=O)OCc2cc3cccc(C)c3[nH]c2=O)cc1 | 93.5 | 97.0 | 98.6 | 90.2 | / | / | / | / | / | / | /
C/C(=N\NC(=O)C(O)(c1ccccc1)c1ccccc1)c1ccc(C)o1 | 98.0 | 77.3 | 42.1 | 97.6 | / | / | / | / | / | / | /
O=C(COc1cccc2cccnc12)N/N=C1\SCC(=O)N1Cc1ccco1 | 92.1 | 92.8 | 84.3 | 95.7 | / | / | / | / | / | / | /
CCOC(=O)c1ccccc1NC(=O)Cn1cnc2c(nnn2-c2ccc(C)cc2)c1=O | 100.7 | 99.8 | 98.7 | 100.2 | / | / | / | / | / | / | /
Cc1ccc(NC2(c3nnnn3-c3c(C)cccc3C)CCCCC2)cc1 | 116.1 | 135.1 | 280.8*[activator] | 112.4 | 116.1* | -0.7 | 97.8 | 93.0 | 98.7 | 96.6 | 98.5
Cc1cc(NC(=O)c2ccccc2)nc(C)n1 | 174.4*[activator] | 149.8*[activator] | 173.7 | ? | / | -0.4 | 103.6 | 105.0 | 105.4 | 104.4 | 99.7
CC1CCN(C(=O)c2ccc(NS(C)(=O)=O)cc2)CC1 | / | / | / | / | / | 0.8 | 101.5 | 103.5 | 100.6 | 102.4 | 87.5
CC(=O)c1sc(-c2ccc(F)cc2)cc1NS(=O)(=O)c1ccccc1 | -36.5* | 1.8* | -20.1* | ? | / | -0.7 | 100.6 | 98.1 | 101.0 | 101.5 | 102.1
SMILES | RGS4-Gao reg | RGS8-Gao reg | RGS16-Gao | RGS7-Gao reg | RGS-Gao | Biotin-avidin | RGS8-Gao single | RGS7-Gao confirm | RGS16-Gao conf | RGS4-Gao confirm | RGS19-Gao conf
CCN(CC)C(=O)C(=O)c1cccn1-c1c(Cl)cccc1C#N | 112.3 | 102.3 | 113.2 | 157.8*[activator] | 112.3* | 1.2 | 103.9 | 106.4 | 103.7 | 104.5 | 98.5
CC(=O)NC(N1CCCCC1)C(F)(F)C(F)(F)C(F)(F)C(F)F (stereo not drawn) | 100.1 | 95.8 | 80.3 | 100.7 | / | / | / | / | / | / | /
Cc1ccc(C(=O)CC2(O)C(=O)N(C)c3ccc(Br)cc32)c(C)c1 (stereo not drawn) | 99.6 | 100.6 | 101.6 | 99.8 | / | / | / | / | / | / | /
COc1ccc(S(=O)(=O)Cc2ccc(C(=O)NCCc3ccc(S(N)(=O)=O)cc3)o2)cc1 | 105.2 | 121.5 | 183.4*[activator] | 110.5 | 105.2* | -1.3 | 107.3 | 85.4 | 109.6 | 93.3 | 66.1
CC(C)c1ccccc1NC(=S)N(C)C | -47.1* | 10.2* | -25.4* | ? | / | -0.4 | 102.4 | 101.4 | 102.5 | 101.9 | 96.4
O=S(=O)(N1CCCCC1)N1CCN(c2ccccc2F)CC1 | 104.9 | 104.5 | 119.4 | 156.0*[activator] | 104.9* | 11.7 | 103.9 | 108.2 | 106.6 | 107.7 | 92.9
Cc1ccccc1/C=N/n1c(-c2cc(-c3ccccc3)n[nH]2)n[nH]c1=S | 37.2* | 40.9* | 30.5 | ? | / | -2.1 | 95.2 | 108.9 | 90.6 | 96.0 | 97.2
C=C1SC(=Nc2c(C)cccc2Cl)N(C(=O)c2sc3ccccc3c2Cl)C12CCCCC2 | 115.7 | 109.0 | 117.2 | ? | / | / | / | / | / | / | /

Assay outcomes (PubChem)
